Where “and” joins values, the source holds several entries; their conditions need not be identical. Equal entries are not always repeated. Records with an inconclusive call do not appear. Where a structure was tested more than once in an assay, its records may differ in their call. Calls of active or inactive are those of the source. Unless noted, calls follow the shape of the dose curve; as a rule, active = well fitted curve in the direction sought with a large enough effect in the repeat runs; inconclusive = weak or mixed curves; inactive = no such curve, though single readings can be large; an effect the other way counts as inactive or inconclusive.
What was measured:
[1] = qHTS RealTime-Glo MT Cell Viability Assay in HepG2 cells - 16 hour (AID 1224885); also: nearly all actives have a fitted effect of over 50% in size
Method in brief: (§1)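 qHTS, HepG2, 600 cells/well, RealTime-Glo (NanoLuc + prosubstrate) added with cells; 5 h preincubation; DMSO compound addition; 37 C; luminescence at 0/8/16/24/32/40 h.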

[2] = qHTS RealTime-Glo MT Cell Viability Assay in HEK293 cells - 24 hour (AID 1224886); also: nearly all actives have a fitted effect of over 50% in size; also: potency is read from the fitted curve at half-maximal effect; as to activity change, negative = cytotoxicity: top concentration of the series differs between compounds
Method in brief: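 Assay medium contained NanoLuc luciferase plus cell-permeant prosubstrate, added with HEK293 cells at 600 cells/well. After 5 h at 37 C/5% CO2 compounds were added; plates stayed at 37 C for 40 h with serial luminescence reads.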

[3] = qHTS RealTime-Glo MT Cell Viability Assay in HEK293 cells - 8 hour (AID 1224887); also: top concentration of the series differs between compounds; nearly all actives have a fitted effect of over 50% in size
Method in brief: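 HEK293 cells mixed with RealTime-Glo reagents (NanoLuc plus cell-permeant prosubstrate) at 600 cells/well, preincubated 5 h at 37 C/5% CO2, then given 23 nL compound in DMSO. Nonlytic luminescence from viable cells was read at 0, 8, 16, 24, 32 and 40 h.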

[4] = A CellTox Green Cytotoxicity Assay to monitor cytotoxicity in HEK293 cells - 16 hour (AID 1224888); also: nearly all actives have a fitted effect of over 35% in size
Method in brief: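 HEK293 cells premixed with CellTox Green dye were seeded at 600 cells/well and left 5 h at 37 C/5% CO2 before pin transfer of 23 nL compound in DMSO. Fluorescence from dye bound to dead-cell DNA was read during 40 h treatment.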

[5] = qHTS RealTime-Glo MT Cell Viability Assay in HepG2 cells - 0 hour (AID 1224889); also: nearly all actives have a fitted effect of over 50% in size
Method in brief: as §1

[6] = A CellTox Green Cytotoxicity Assay to monitor cytotoxicity in HepG2 cells - 8 hour (AID 1224890); also: nearly all actives have a fitted effect of over 45% in size
Method in brief: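 HepG2 cells were seeded together with the CellTox Green dye at 600 cells/well, left 5 h at 37 C/5% CO2, then given compounds in DMSO. Fluorescence from dye bound to dead-cell DNA was read repeatedly over 40 h of treatment at 37 C.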

[7] = qHTS assay to identify small molecule antagonists of the estrogen receptor alpha (ER-alpha) signaling pathway using the BG1 cell line in the presence of 0.1 nM 17-beta-estradiol - cell viability counter screen (AID 1259241); also: nearly all actives have a fitted effect of over 40% in size
Method in brief: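 Measures cytotoxicity alongside the ER-alpha antagonist readout: VM7Luc4E2 cells, charcoal-stripped serum, 0.1 nM 17beta-estradiol final, 22 hr compound incubation at 37C, CellTiter-Fluor fluorescence.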

[8] = qHTS assay to identify small molecule antagonists of the androgen receptor (AR) signaling pathway using the MDA cell line in the presence of 0.5 nM R1881 - cell viability counter screen (AID 1259242); also: nearly all actives have a fitted effect of over 45% in size
Method in brief: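 MDA-kb2 cells (human breast carcinoma, stably carrying MMTV-luciferase reporter) were exposed to compounds with 0.5 nM R1881 (final) for 16 hr at 37C, 0% CO2; viability then read as live-cell protease fluorescence (CellTiter-Fluor, 30 min) in the same wells.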

[9] = biological target: Estrogen receptor (Homo sapiens) (UniProt P03372); assay: qHTS assay to identify small molecule antagonists of the estrogen receptor alpha (ER-alpha) signaling pathway using the BG1 cell line in the presence of 0.1 nM 17-beta-estradiol (AID 1259244); also: nearly all actives have a fitted effect of over 50% in size
Estrogen receptor (Homo sapiens), sequence (P03372 whole entry, looked up): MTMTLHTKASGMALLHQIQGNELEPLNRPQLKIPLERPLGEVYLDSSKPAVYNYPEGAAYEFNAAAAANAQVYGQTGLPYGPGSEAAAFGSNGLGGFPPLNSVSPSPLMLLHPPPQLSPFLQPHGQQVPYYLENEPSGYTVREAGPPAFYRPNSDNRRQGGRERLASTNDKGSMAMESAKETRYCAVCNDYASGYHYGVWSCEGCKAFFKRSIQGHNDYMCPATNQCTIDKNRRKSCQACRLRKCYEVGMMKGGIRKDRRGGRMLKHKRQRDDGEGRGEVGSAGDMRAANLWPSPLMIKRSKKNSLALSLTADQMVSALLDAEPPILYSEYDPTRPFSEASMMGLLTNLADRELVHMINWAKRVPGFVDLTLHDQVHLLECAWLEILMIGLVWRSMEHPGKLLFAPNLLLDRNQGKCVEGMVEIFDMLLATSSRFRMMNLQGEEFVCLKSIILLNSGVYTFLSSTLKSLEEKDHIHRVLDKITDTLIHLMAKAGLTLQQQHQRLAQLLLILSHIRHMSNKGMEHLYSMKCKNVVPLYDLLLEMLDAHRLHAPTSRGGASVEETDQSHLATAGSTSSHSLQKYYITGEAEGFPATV
Method in brief: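 VM7Luc4E2 cells (endogenous full-length ER-alpha, stable 4xERE-luciferase) were grown 5 days in phenol red-free medium with charcoal-stripped FBS, then exposed 22 h at 37C to compounds plus 0.1 nM (final) 17beta-estradiol; ONE-Glo luminescence read-out.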

[10] = qHTS assay to identify small molecule phospholipidosis (PLD) inducers (AID 1259344; active = well fitted curve in the direction sought with a large enough effect; an effect the other way counts as inactive or inconclusive)
Method in brief: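 Fluorescent phospholipid staining (LipidTOX Red) measured by automated microscopy in fixed HepG2 cells after 24 h treatment; nuclei counterstained with Hoechst 33342; amiodarone as reference inducer.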

[11] = qHTS assay to identify small molecule HDAC inhibitors (AID 1259364); also: top concentration of the series differs between compounds; nearly all actives have a fitted effect of over 45% in size
Method in brief: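 Wild-type HCT-116 cells were plated overnight, exposed to compounds for 2 h at 37 °C, then given HDAC-Glo class I/II luminogenic reagent for 30 min at room temperature before luminescence was read.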

[12] = qHTS assay to identify small molecule HDAC inhibitors - cell viability counter screen (AID 1259365)
Method in brief: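 Following a 2hr exposure of overnight-plated wild-type HCT-116 cells to DMSO-delivered compounds, CellTiter-Glo was added and luminescence recorded after 30min at room temperature.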

[13] = qHTS assay to identify small molecule agonists of the sonic hedgehog signaling (Shh) pathway - cell viability counter screen (AID 1259366); also: nearly all actives have a fitted effect of over 50% in size; also: potency is read from the fitted curve at half-maximal effect
Method in brief: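 After a 4hr attachment at 37C, NIH/3T3 cells bearing an integrated Gli1-driven luciferase reporter were dosed with compounds. Treatment lasted 24hr, with the final hour including CellTiter-Fluor for a fluorescence viability measurement.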

[14] = qHTS assay to identify small molecule antagonists of the sonic hedgehog signaling (Shh) pathway - cell viability counter screen (AID 1259367); also: nearly all actives have a fitted effect of over 55% in size; also: potency is read from the fitted curve at half-maximal effect
Method in brief: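 Using CellTiter-Fluor, viability of Gli1-Luc reporter 3T3 cells is read by fluorescence in the wells used for the Shh luciferase assay. Treatment lasts 23 hr with conditioned medium, then reagent 1 hr at 37C.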

[15] = qHTS assay to identify small molecule agonists of the sonic hedgehog signaling (Shh) pathway (AID 1259368; calls by dose curve; also: series mostly up to about 92 µM; nearly all actives have a fitted effect of over 15% in size)
Method in brief: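 NIH/3T3-derived 3T3Gli1-Luc cells carrying a stably integrated Gli1 response element–firefly luciferase reporter were plated, left 4 hr at 37 C, then given compounds in DMSO for 24 hr. Luminescence was read 30 min after adding luciferase reagent.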

[16] = qHTS assay to identify small molecule antagonists of the sonic hedgehog signaling (Shh) pathway (AID 1259369; calls by dose curve; also: nearly all actives have a fitted effect of over 45% in size; also: potency is read from the fitted curve at half-maximal effect)
Method in brief: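 NIH/3T3-derived 3T3Gli1-Luc cells with stably integrated Gli1-Luc reporter were preincubated 4hr at 37 C, then given compounds in DMSO plus Shh conditioned medium and incubated 24hr. Firefly luciferase luminescence read after 30min reagent at room temperature.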

[17] = qHTS assay to identify small molecule agonists of the androgen receptor (AR) signaling pathway in the presence of an antagonist - cell viability counter screen (AID 1259379); also: series mostly up to about 92 µM; nearly all actives have a fitted effect of over 25% in size
Method in brief: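 MDA-kb2 human breast carcinoma cells (stable MMTV-luciferase, AR/GR responsive) were seeded 3,000 cells/well, pre-incubated 5 hr at 37C without CO2, then given 3.0uM nilutamide and compounds at 15 concentrations for 16 hr. Viability was read by CellTiter-Fluor fluorescence.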

[18] = biological target: Estrogen receptor beta (Homo sapiens) (UniProt Q92731); assay: qHTS assay to identify small molecule agonists of the estrogen receptor beta (ER-beta) signaling pathway (AID 1259377; active = well fitted activation curve with a large enough effect in the signal ratio in the repeat runs, not every such curve was filed as active; the % refers to the signal ratio)
Estrogen receptor beta (Homo sapiens), sequence (Q92731 whole entry, looked up): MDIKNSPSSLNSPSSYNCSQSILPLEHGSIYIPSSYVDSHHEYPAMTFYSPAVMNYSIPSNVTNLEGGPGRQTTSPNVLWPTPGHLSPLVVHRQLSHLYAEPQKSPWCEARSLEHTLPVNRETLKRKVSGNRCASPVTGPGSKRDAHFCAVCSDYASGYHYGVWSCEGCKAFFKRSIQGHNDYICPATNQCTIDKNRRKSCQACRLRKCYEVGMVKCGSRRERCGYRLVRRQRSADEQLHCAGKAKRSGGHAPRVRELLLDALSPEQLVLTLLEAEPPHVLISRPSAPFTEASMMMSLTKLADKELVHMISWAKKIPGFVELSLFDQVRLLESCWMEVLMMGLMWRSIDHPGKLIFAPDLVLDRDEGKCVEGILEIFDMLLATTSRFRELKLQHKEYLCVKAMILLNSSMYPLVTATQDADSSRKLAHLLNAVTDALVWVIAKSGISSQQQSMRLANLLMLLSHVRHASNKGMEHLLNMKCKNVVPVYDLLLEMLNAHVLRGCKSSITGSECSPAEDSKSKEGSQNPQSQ
Method in brief: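 In HEK293T cells bearing a UAS-beta-lactamase reporter under ER-beta control, DMSO-delivered compounds were incubated for 16 hr at 37C. Activity was detected as fluorescence 2 hours after LiveBLAzer B/G FRET substrate addition.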

[19] = biological target: Estrogen receptor beta (Homo sapiens) (UniProt Q92731); assay: qHTS assay to identify small molecule antagonists of the estrogen receptor beta (ER-beta) signaling pathway (AID 1259378; active = well fitted inhibition curve with a large enough effect in the signal ratio in the repeat runs, not every such curve was filed as active; the % refers to the signal ratio)
Method in brief: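 Antagonist mode: compounds added to beta-lactamase reporter HEK293T ER-beta-UAS cells stimulated with E2 (1nM final), 16 hr at 37C. LiveBLAzer B/G FRET substrate, 2 hours room temperature, fluorescence read-out.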

[20] = biological target: Androgen receptor (Homo sapiens) (UniProt P10275); assay: qHTS assay to identify small molecule antagonists of the androgen receptor (AR) signaling pathway using the MDA cell line in the presence of 0.5 nM R1881 (AID 1259243); also: nearly all actives have a fitted effect of over 50% in size; also: potency is read from the fitted curve at half-maximal effect
Androgen receptor (Homo sapiens), sequence (P10275 whole entry, looked up): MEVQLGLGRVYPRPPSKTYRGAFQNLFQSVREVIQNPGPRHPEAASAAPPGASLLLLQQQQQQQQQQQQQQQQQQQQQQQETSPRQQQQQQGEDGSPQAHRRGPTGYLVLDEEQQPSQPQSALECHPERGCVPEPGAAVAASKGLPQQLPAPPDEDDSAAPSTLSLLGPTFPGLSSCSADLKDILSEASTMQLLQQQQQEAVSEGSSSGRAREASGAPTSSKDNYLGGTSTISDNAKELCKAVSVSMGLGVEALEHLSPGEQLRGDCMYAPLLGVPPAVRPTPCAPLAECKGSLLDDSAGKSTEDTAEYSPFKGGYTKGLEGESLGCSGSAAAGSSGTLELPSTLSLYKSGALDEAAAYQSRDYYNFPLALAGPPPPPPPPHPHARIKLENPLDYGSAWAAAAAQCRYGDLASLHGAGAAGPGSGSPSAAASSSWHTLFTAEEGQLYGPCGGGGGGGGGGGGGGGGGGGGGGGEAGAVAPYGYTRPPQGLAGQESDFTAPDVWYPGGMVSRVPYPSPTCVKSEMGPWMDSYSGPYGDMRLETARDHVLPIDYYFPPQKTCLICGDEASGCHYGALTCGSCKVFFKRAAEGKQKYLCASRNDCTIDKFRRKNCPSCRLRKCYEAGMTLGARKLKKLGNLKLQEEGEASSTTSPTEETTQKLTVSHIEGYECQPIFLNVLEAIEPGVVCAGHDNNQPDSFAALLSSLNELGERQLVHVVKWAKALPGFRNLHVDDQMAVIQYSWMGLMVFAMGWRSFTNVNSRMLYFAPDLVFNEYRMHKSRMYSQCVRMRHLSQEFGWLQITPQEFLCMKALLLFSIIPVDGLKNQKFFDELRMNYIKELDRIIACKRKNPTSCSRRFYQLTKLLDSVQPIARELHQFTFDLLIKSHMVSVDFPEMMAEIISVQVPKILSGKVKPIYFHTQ
Method in brief: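 MDA-kb2 human breast carcinoma cells carrying an MMTV-luciferase reporter (AR- and GR-responsive) were plated, rested 5 hr at 37C, dosed with compounds, then stimulated with 0.5 nM R1881 (final) for 16 hr; luminescence was read after ONE-Glo.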
% is scaled to controls: 0 for no effect and ±100 for the full control effect.

COc1ccc2c3c1O[C@H]1[C@@H](O)C=C[C@H]4[C@@H](C2)N(C)CC[C@@]341
48.2 µM (active) and inactive: Potency [2]
26.9 µM (active) and inactive: Potency [14]
active: Potency [16] 2.69 µM
21.3 µM (active) and inactive: Potency [13]
inactive: outcome [1] | outcome [3] | Potency [4] | outcome [5] | Potency [6] | Potency [7] | outcome [8] | Potency [9] | outcome [10] | Potency [11] | outcome [12] | outcome [15] | outcome [17]

O=C1CCCN1
inactive: outcome [1] | Potency [2] | outcome [3] | Potency [4] | outcome [5] | Potency [6] | Potency [7] | outcome [8] | Potency [9] | Potency [11] | outcome [12] | Potency [13] | outcome [15] | Potency [16] | outcome [17]

CC(C)C1(C)N=C(c2nc3ccccc3cc2C(=O)O)NC1=O (stereo unspecified)
inactive: outcome [1] | Potency [2] | outcome [3] | Potency [4] | outcome [5] | Potency [6] | Potency [7] | outcome [8] | Potency [9] | Potency [11] | outcome [12] | Potency [13] | outcome [15] | Potency [16] | Potency [18] | outcome [19] | outcome [17]

C=C(C)CCl
inactive: outcome [1] | activity change, negative = cytotoxicity [2] 6.36% [at 6.97 µM] | outcome [3] | Potency [4] | outcome [5] | Potency [6] | Potency [7] | outcome [8] | Potency [20] | Potency [9] | Potency [11] | outcome [12] | Potency [13] | outcome [15] | Potency [16] | outcome [17]

COCCl
16 µM (active) and inactive: Potency [16]
inactive: outcome [1] | Potency [2] | outcome [3] | Potency [4] | outcome [5] | Potency [6] | Potency [7] | outcome [8] | Potency [20] | Potency [11] | outcome [12] | Potency [13] | Potency [14] | outcome [15] | Potency [18] | outcome [17]

Cc1[nH]c(=O)n(C(C)(C)C)c(=O)c1Cl
inactive: outcome [1] | Potency [2] | outcome [3] | Potency [4] | outcome [5] | Potency [6] | outcome [8] | Potency [20] | Potency [9] | Potency [11] | outcome [12] | Potency [13] | outcome [15] | Potency [16] | outcome [17]

[N-]=[N+]=[N-]
inactive: outcome [1] | Potency [2] | outcome [3] | Potency [4] | outcome [5] | Potency [6] | Potency [7] | outcome [8] | Potency [9] | Potency [11] | outcome [12] | Potency [13] | Potency [14] | outcome [15] | Potency [16] | outcome [17]
41.8 µM (active) and inactive: Potency [20]

OCCN(CCO)CCO
inactive: outcome [1] | Potency [2] | outcome [3] | Potency [4] | outcome [5] | Potency [6] | Potency [7] | outcome [8] | PLD induction [10] 10.3% [at 7.66 µM] | Potency [11] | outcome [12] | Potency [13] | Potency [14] | outcome [15] | Potency [16] | outcome [17]

O=c1[nH]c2ccccc2c(=O)o1
inactive: outcome [1] | Potency [2] | outcome [3] | Potency [4] | outcome [5] | Potency [6] | Potency [7] | outcome [8] | Potency [9] | Potency [11] | outcome [12] | Potency [13] | Potency [14] | outcome [15] | Potency [16] | outcome [17]

CC(C)=C[C@@H]1[C@@H](C(=O)OCc2coc(Cc3ccccc3)c2)C1(C)C
inactive: outcome [1] | Potency [2] | outcome [3] | Potency [4] | outcome [5] | Potency [6] | Potency [7] | outcome [8] | Potency [9] | outcome [10] | Potency [11] | outcome [12] | Potency [13] | Potency [14] | outcome [15] | outcome [17]

c1ccc(-c2ccccc2)cc1
inactive: outcome [1] | Potency [2] | outcome [3] | Potency [4] | outcome [5] | Potency [6] | Potency [7] | outcome [8] | Potency [20] | Potency [9] | Potency [11] | outcome [12] | Potency [13] | Potency [14] | outcome [15] | Potency [16] | Potency [18] | outcome [17]

O=NN1CCCCCCC1
inactive: outcome [1] | Potency [2] | outcome [3] | Potency [4] | outcome [5] | Potency [6] | Potency [7] | outcome [8] | Potency [9] | Potency [11] | outcome [12] | Potency [13] | Potency [14] | outcome [15] | Potency [16] | outcome [17]

O=C(NC(=O)c1c(F)cccc1F)Nc1cc(Cl)c(OC(F)(F)C(F)C(F)(F)F)cc1Cl (stereo unspecified)
active: Potency [20] 19.3 µM and 26.6 µM
inactive: outcome [1] | Potency [2] | outcome [3] | Potency [4] | outcome [5] | Potency [6] | Potency [7] | outcome [8] | Potency [9] | outcome [10] | Potency [11] | outcome [12] | Potency [13] | outcome [15] | Potency [16] | Potency [18] | outcome [17]

CC(C)(C)OOC(C)(C)C
inactive: outcome [1] | Potency [2] | outcome [3] | Potency [4] | outcome [5] | Potency [6] | Potency [7] | outcome [8] | Potency [9] | Potency [11] | outcome [12] | Potency [13] | Potency [14] | outcome [15] | Potency [16] | Potency [18] | outcome [17]

CCNc1nc(NC(C)(C)C)nc(SC)n1
active: Potency [2] 43.1 µM | Potency [16] 1.7 µM and 6.11 µM
inactive: outcome [1] | outcome [3] | Potency [4] | outcome [5] | Potency [6] | Potency [7] | outcome [8] | Potency [9] | Potency [11] | outcome [12] | Potency [13] | outcome [15] | Potency [18] | outcome [19] | outcome [17]

CCCCCOC(=O)c1ccccc1C(=O)OCCCCC
inactive: outcome [1] | Potency [2] | outcome [3] | Potency [4] | outcome [5] | Potency [6] | Potency [7] | outcome [8] | Potency [9] | Potency [11] | outcome [12] | Potency [13] | Potency [14] | outcome [15] | Potency [16] | Potency [18] | outcome [19] | outcome [17]

CCC[CH2][Sn]([Cl])([Cl])[Cl]
inactive: outcome [1] | Potency [2] | outcome [3] | Potency [4] | outcome [5] | Potency [6] | Potency [7] | outcome [8] | Potency [9] | Potency [11] | outcome [12] | Potency [13] | outcome [15] | Potency [16] | outcome [17]
